The whole screen tested about 370,000 compounds, of which about 4,100 (1.1%) were called active.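 Rule for the calls: active = inhibition above the mean over all tested compounds plus 3 SD (cut at about 3.6% in these data); inactive = the rest.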 The sample as a whole holds a higher share of actives than the screen did.
Assay: DAX1 (NR0B1) inhibitors on StAR promoter, primary screen, cell-based, luminescence, SF-1 (NR5A1), full-length DAX-1 (AID 652010);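 note: 0% = DAX-1 cells with DMSO and 100% = cells lacking DAX-1 with DMSO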
Details: HEK293T StAR-luciferase reporter, SF-1/DAX-1 repression relief; at 6.8 µM; hits give high values

Question: With `O=C(NCc1ccco1)c1nn2cccnc2c1Cl` as the compound, how does the inhibition read?
Answer: The inhibition was 0.65% (inactive).

Question: For `Nc1ccc2c(c1)C(O)c1ccc(Cl)cc1-2` (configuration not stated), which inhibition is on record?
Answer: The inhibition was 0.66% (inactive).

Question: With `O=C(N/N=C/c1ccsc1)c1cc(O)cc(O)c1` as the compound, how does the inhibition read?
Answer: The inhibition was -0.09% (inactive).

Question: With `O=S1(=O)c2ccc(N3CCN(Cc4ccccc4F)CC3)cc2Oc2ccccc2CN1Cc1cn(Cc2ccc(Cl)cc2)nn1` as the compound, how does the inhibition read?
Answer: The inhibition was -0.86% (inactive).

Question: For `CN(C(=O)COC(=O)c1cc(=O)[nH]c2ccccc12)C1CCCCC1`, which inhibition is on record?
Answer: Its inhibition is 3.03% (inactive).

Question: Which inhibition does the source give for `O=C(NCCc1c[nH]c2ccccc12)c1cc2ccccc2oc1=O` here?
Answer: The inhibition was 6.37% (active).

Question: Which inhibition does the source give for `CC(CNC(=O)c1ccc(N)cc1)NC(=O)c1ccc(N)cc1` (configuration not stated) here?
Answer: Its inhibition is 0.06% (inactive).

Question: With `O=C(O)Cn1c(Cc2ccccc2)nc2ccccc21` as the compound, how does the inhibition read?
Answer: The inhibition was 0.13% (inactive).

Question: Which inhibition does the source give for `O=S(=O)(Oc1ccccc1C(=S)N1CCOCC1)c1ccc(Cl)cc1` here?
Answer: The inhibition was 3.63% (active).

Question: With `COCCNC(=S)c1ccc(OC)cc1` as the compound, how does the inhibition read?
Answer: The inhibition was 0.05% (inactive).

Question: Which inhibition does the source give for `COc1cccc(-c2nc3cc(C)ccc3o2)c1` here?
Answer: Its inhibition is 4.5% (active).

Question: For `CN1CCN(S(=O)(=O)c2ccc(NC(=O)C3CCCO3)cc2)CC1` (configuration not stated), which inhibition is on record?
Answer: Its inhibition is -0.58% (inactive).

Question: With `CCn1c2ccccc2c2cc(NC(=O)CSc3nnc(-c4ccccc4)n3-c3ccc(C)cc3)ccc21` as the compound, how does the inhibition read?
Answer: The inhibition was -0.77% (inactive).

Question: Which inhibition does the source give for `COC(=O)[C@]12C[C@H](CC(=O)NCc3ccccc3)C(=O)N(CCC3=CCCCC3)C1=C[C@H](C(C)(C)C)O[C@@H]2C` here?
Answer: The inhibition was -0.82% (inactive).

Question: Which inhibition does the source give for `CCCCCCCCN1C(=O)[C@@H](CC(=O)NCCCC)C[C@@]2(C(=O)OC)C1=C[C@H](C(C)(C)C)O[C@@H]2C` here?
Answer: Its inhibition is 1.52% (inactive).

Question: For `CCOc1ccccc1NC(=O)CCc1nnc2ccc(NCc3ccco3)nn12`, which inhibition is on record?
Answer: The inhibition was -0.55% (inactive).

Question: For `Cc1ccc(-n2c(SCC(=O)Nc3cccc4ccccc34)nnc2-c2ccco2)cc1`, which inhibition is on record?
Answer: Its inhibition is -1.09% (inactive).

Question: For `S=c1[nH]nc(/C=C/c2ccccc2)o1`, which inhibition is on record?
Answer: Its inhibition is -0.19% (inactive).

Question: For `O=C(c1cnn2ccccc12)N1CCc2ccccc21`, which inhibition is on record?
Answer: Its inhibition is 6% (active).

Question: For `COc1ccc(OCc2cc(C(=O)N3CCCC3)no2)c2ccccc12`, which inhibition is on record?
Answer: Its inhibition is 6.04% (active).

Question: With `Cc1c(N=Nc2ccc(N(C)C)cc2)c(=O)n(-c2ccccc2)n1C` as the compound, how does the inhibition read?
Answer: Its inhibition is 4.03% (active).

Question: Which inhibition does the source give for `CCOC(=O)c1c(NC(=S)SC)sc(C(=O)N2CCc3ccccc3C2)c1C` here?
Answer: Its inhibition is 0.68% (inactive).

Question: For `COC(=O)[C@]12C[C@H](CC(=O)NCCc3ccccc3OC)C(=O)N(Cc3ccco3)C1=C[C@H](C(C)C)O[C@@H]2C1CC1`, which inhibition is on record?
Answer: Its inhibition is -0.45% (inactive).

Question: With `OC(c1ccccc1)(c1ccccc1)C1CCN(CCCOc2ccc(-c3ccsc3)cc2)CC1` as the compound, how does the inhibition read?
Answer: The inhibition was -0.82% (inactive).

Question: Which inhibition does the source give for `CC(C)C(C)NC(=O)COc1ncnc2ccccc12` (configuration not stated) here?
Answer: The inhibition was -0.45% (inactive).

Question: Which inhibition does the source give for `CCOC(=O)N1CCN(C(=O)C[C@H]2C[C@@]3(C(=O)OC)C(=C[C@H](C4CCCC4)O[C@@H]3C)N(Cc3ccccc3)C2=O)CC1` here?
Answer: Its inhibition is -0.29% (inactive).

Question: For `O=C(Nc1ccc(Br)cc1)OCCN1C(=O)CCC12CCC(c1ccccc1)CC2` (configuration not stated), which inhibition is on record?
Answer: The inhibition was 0.27% (inactive).

Question: For `Cc1ccc2cc(/C=N/Nc3ccc(C(=O)O)cc3)c(Cl)nc2c1`, which inhibition is on record?
Answer: The inhibition was 4.23% (active).

Question: For `O=c1[nH]c(-c2ccccc2)cn1C1CCN(Cc2ccc(-c3nc4ccc(F)cc4nc3-c3ccccc3)cc2)CC1`, which inhibition is on record?
Answer: The inhibition was -0.54% (inactive).

Question: Which inhibition does the source give for `COc1ccc(-c2cn3ccc(C)cc3n2)cc1` here?
Answer: Its inhibition is 5.29% (active).

Question: With `CCC(=O)OCCCN1C(=O)CCC12CCC(c1ccccc1)CC2` (configuration not stated) as the compound, how does the inhibition read?
Answer: The inhibition was 0.13% (inactive).

Question: Which inhibition does the source give for `O=C(Cn1[nH]c(=O)c2ccccc2c1=O)Nc1cccc(-c2nnc3n2CCCCC3)c1` here?
Answer: The inhibition was -0.2% (inactive).

Question: With `Cc1nn(Cc2ccc(Cl)c(Cl)c2)c(C)c1NC(=O)c1cc(C2CC2)on1` as the compound, how does the inhibition read?
Answer: Its inhibition is -1.2% (inactive).

Question: Which inhibition does the source give for `Cc1ccc(-c2nc3ccc(Br)cn3c2Cc2ccccc2C(F)(F)F)cc1` here?
Answer: Its inhibition is 7.12% (active).

Question: For `Cc1cc(=O)n(C)c(=O)n1CCCNc1ccccc1`, which inhibition is on record?
Answer: Its inhibition is 0.36% (inactive).

Question: With `CC(=O)c1nn(-c2ccc(C)cc2)cc1C(=O)c1cccc(Br)c1` as the compound, how does the inhibition read?
Answer: Its inhibition is -0.24% (inactive).

Question: With `O=C(Nc1ccc(-c2nnc(-c3ccccc3)o2)cc1)C1CCCO1` (configuration not stated) as the compound, how does the inhibition read?
Answer: The inhibition was 3.77% (active).

Question: With `Cc1ccc(NS(=O)(=O)c2cc3c(cc2Br)NC(=O)CO3)cc1C` as the compound, how does the inhibition read?
Answer: Its inhibition is -2.1% (inactive).

Question: Which inhibition does the source give for `COC(=O)[C@@]12CCCCC3=C1N(CCC3)C(=O)[C@H]2CC(=O)NCc1cccc2ccccc12` here?
Answer: Its inhibition is -0.9% (inactive).

Question: Which inhibition does the source give for `Cc1[nH]nc2c1C(c1ccc(Br)cc1)NC2=O` (configuration not stated) here?
Answer: Its inhibition is -0.04% (inactive).

Question: Which inhibition does the source give for `COC(=O)[C@H](C(C)C)N(CCc1cn(Cc2ccccc2)nn1)S(=O)(=O)c1ccc(F)cc1Br` here?
Answer: Its inhibition is -1.05% (inactive).

Question: With `O=C(CSc1nc2sc3c(c2c(=O)n1-c1ccccc1)CCCC3)NN=Cc1ccc(OCc2ccccc2)cc1` as the compound, how does the inhibition read?
Answer: The inhibition was 0.1% (inactive).

Question: For `CCOC(=O)c1nc(-c2ccc3c(c2)OCO3)[nH]c1C`, which inhibition is on record?
Answer: Its inhibition is 2.3% (inactive).

Question: For `Brc1ccc2nc(-c3ccccc3)c(Cc3ccccc3)n2c1`, which inhibition is on record?
Answer: Its inhibition is 0.67% (inactive).

Question: For `CC(C)CC(=O)NC(=S)NNC(=O)c1cccc([N+](=O)[O-])c1`, which inhibition is on record?
Answer: Its inhibition is -0.72% (inactive).

Question: For `Cc1ccccc1OCC(=O)Nc1ccc(N2CCN(C(=O)C(C)C)CC2)c(Cl)c1`, which inhibition is on record?
Answer: The inhibition was -2.45% (inactive).

Question: With `CC(=O)OC12CCCN(C1)/C(=C/c1ccncc1)C2` (configuration not stated) as the compound, how does the inhibition read?
Answer: Its inhibition is 0.29% (inactive).

Question: With `c1ccc2sc(NN=C3CCCC3)nc2c1` as the compound, how does the inhibition read?
Answer: Its inhibition is 4.11% (active).

Question: With `CC[C@]1(O)CC2CN(CCc3c([nH]c4ccccc34)[C@@](C(=O)OC)(c3cc4c(cc3OC)N(C=O)[C@H]3[C@@](O)(C(=O)OC)[C@H](OC(C)=O)[C@]5(CC)C=CCN6CC[C@]43[C@@H]65)C2)C1` (some centres not stated) as the compound, how does the inhibition read?
Answer: The inhibition was 12.9% (active).

Question: For `O=C(N[C@H](Cc1ccccc1)C(=O)N1CCCN(Cc2cccs2)CC1)[C@H]1O[C@@H](n2ccc(=O)[nH]c2=O)[C@H](O)[C@@H]1O`, which inhibition is on record?
Answer: The inhibition was 1.64% (inactive).

Question: With `CC(=O)c1cc(C#N)c(SCC(=O)Nc2nccs2)nc1C` as the compound, how does the inhibition read?
Answer: Its inhibition is 0.62% (inactive).

Question: Which inhibition does the source give for `CCCOP(=O)(c1ccc(N(C)C)cc1)C(O)c1cc(OC)c(OC)c(OC)c1` (configuration not stated) here?
Answer: The inhibition was 0.1% (inactive).

Question: Which inhibition does the source give for `Cc1sc2ncnc(N3CCC(C(=O)Nc4ccc(F)cc4Cl)CC3)c2c1C` here?
Answer: Its inhibition is 1.94% (inactive).

Question: Which inhibition does the source give for `Cc1cccc(NC(=O)COc2ccc(Br)cc2C)n1` here?
Answer: The inhibition was 2.42% (inactive).

Question: Which inhibition does the source give for `O=C(NCCc1ccccc1)Oc1ccc(Cl)cc1` here?
Answer: The inhibition was 0.42% (inactive).

Question: For `CCC(=O)NC(=Nc1nc2ccccc2s1)NC(=O)CC`, which inhibition is on record?
Answer: The inhibition was 3.92% (active).

Question: Which inhibition does the source give for `S=C(NN=Cc1ccccn1)Nc1ccccn1` here?
Answer: The inhibition was 3.77% (active).
